Assay in all cases: DAPPL (digital affinity profiling via proximity ligation, sequencing); 10 mM Tris-HCl pH 7.5, 50 mM NaCl, 1 mM DTT, 4% glycerol, room temperature, 30 min; GST-TFs on glutathione beads, 16-mer random dsDNA library, 0.1% formaldehyde crosslink after washing; high values mean tight binding
The target in one test is T1, FEV (Homo sapiens, UniProt Q99581 1-238).
T1 sequence: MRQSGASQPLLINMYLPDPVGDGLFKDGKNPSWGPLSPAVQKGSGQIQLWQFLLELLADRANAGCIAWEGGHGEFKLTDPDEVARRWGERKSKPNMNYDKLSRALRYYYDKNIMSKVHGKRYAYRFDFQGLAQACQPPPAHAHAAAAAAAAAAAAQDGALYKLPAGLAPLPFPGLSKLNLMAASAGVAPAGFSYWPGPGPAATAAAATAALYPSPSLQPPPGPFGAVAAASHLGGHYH
As to conditions: protein: recombinant; tags: N-terminal GST; dsDNA, one strand shown. Put shortly: (§1)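 Human transcription factors fused to GST were expressed in yeast, captured on glutathione beads, given DNA barcodes and pooled with a GST-only negative control. Pools were incubated with 200 nmole of a 16-mer random double-stranded DNA library in Tris/NaCl/DTT/glycerol buffer at room temperature for 30 min. They were then washed, crosslinked with 0.1% formaldehyde, proximity-ligated (BsaI/T4 ligase, 1 h, 37 °C), PCR-amplified and sequenced on an Illumina NextSeq500. Binding signal is each 6-mer's read frequency for a factor divided by its frequency for the GST control.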

A further test deals with ETV5 (Homo sapiens, UniProt P41161 1-510). As to conditions: protein: recombinant; tags: N-terminal GST; dsDNA, one strand shown. Put shortly:
as §1

For a further test, the target named is HSF1 (Homo sapiens, UniProt Q00613 1-529). As to conditions: protein: recombinant; tags: N-terminal GST; chain copies: 3; dsDNA, one strand shown. The gist of the method:
as §1

A further test has as its target T2, SPIC (Homo sapiens, UniProt Q8N5J4 1-248).
T2 sequence: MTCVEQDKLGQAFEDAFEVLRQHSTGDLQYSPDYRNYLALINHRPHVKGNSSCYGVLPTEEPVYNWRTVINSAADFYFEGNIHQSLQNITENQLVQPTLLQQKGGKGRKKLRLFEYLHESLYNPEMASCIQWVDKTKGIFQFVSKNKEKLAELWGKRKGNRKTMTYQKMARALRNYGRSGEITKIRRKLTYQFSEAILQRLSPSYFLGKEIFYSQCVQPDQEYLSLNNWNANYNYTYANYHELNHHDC
To be noted: protein: recombinant; tags: N-terminal GST; dsDNA, one strand shown. The gist of the method: as §1

The next test addresses ELF4 (Homo sapiens, UniProt Q99607 1-663). As to conditions: protein: recombinant; tags: N-terminal GST; dsDNA, one strand shown. The gist of the method: as §1
The next test deals with T3, ELK4 (Homo sapiens, UniProt P28324-2 1-405).
T3 sequence: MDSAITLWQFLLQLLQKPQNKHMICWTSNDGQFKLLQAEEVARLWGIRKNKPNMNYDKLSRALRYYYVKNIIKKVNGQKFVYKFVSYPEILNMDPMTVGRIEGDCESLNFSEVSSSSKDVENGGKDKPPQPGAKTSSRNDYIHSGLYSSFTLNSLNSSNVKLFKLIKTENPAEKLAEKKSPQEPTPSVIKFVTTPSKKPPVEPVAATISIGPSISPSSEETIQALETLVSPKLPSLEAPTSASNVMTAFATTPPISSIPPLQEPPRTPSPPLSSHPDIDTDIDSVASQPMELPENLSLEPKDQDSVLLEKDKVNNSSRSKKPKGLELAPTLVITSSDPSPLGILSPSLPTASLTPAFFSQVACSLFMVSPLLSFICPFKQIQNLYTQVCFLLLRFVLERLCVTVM
To be noted: protein: recombinant; tags: N-terminal GST; dsDNA, one strand shown. The gist of the method: as §1

A further test addresses T4, ETV2 (Homo sapiens, UniProt O00321 1-342).
T4 sequence: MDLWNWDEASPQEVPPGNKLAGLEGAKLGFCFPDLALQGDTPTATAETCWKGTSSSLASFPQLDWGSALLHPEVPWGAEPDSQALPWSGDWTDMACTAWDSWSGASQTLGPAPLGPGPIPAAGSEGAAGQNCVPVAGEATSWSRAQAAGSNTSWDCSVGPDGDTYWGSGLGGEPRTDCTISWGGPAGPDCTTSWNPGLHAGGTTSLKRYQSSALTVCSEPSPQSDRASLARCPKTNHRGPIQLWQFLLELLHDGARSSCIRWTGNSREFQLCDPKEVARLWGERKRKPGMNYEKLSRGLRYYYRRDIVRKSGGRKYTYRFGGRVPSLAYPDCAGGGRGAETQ
As to conditions: protein: recombinant; tags: N-terminal GST; dsDNA, one strand shown. The gist of the method: as §1

In another test the target is T5, ELF3 (Homo sapiens, UniProt P78545 1-371).
T5 sequence: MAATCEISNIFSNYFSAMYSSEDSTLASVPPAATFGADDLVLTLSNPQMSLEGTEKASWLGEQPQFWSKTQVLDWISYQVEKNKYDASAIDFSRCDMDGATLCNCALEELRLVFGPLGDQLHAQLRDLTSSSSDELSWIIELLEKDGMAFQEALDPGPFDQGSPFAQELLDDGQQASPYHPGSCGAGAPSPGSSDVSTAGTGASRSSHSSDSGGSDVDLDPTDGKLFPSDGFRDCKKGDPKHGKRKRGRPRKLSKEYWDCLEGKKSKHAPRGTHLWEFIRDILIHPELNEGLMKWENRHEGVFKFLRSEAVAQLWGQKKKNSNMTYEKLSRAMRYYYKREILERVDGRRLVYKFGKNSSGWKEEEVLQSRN
To be noted: protein: recombinant; tags: N-terminal GST; dsDNA, one strand shown. The gist of the method:
as §1

In a further test the target is CRX (Homo sapiens, UniProt O43186 1-299). To be noted: protein: recombinant; tags: N-terminal GST; dsDNA, one strand shown. The gist of the method:
as §1

Another test deals with ETV1 (Homo sapiens, UniProt P50549 1-477). To be noted: protein: recombinant; tags: N-terminal GST; dsDNA, one strand shown. Put shortly: as §1
The next test concerns the target T6, ERF (Homo sapiens, UniProt P50548 1-548).
T6 sequence: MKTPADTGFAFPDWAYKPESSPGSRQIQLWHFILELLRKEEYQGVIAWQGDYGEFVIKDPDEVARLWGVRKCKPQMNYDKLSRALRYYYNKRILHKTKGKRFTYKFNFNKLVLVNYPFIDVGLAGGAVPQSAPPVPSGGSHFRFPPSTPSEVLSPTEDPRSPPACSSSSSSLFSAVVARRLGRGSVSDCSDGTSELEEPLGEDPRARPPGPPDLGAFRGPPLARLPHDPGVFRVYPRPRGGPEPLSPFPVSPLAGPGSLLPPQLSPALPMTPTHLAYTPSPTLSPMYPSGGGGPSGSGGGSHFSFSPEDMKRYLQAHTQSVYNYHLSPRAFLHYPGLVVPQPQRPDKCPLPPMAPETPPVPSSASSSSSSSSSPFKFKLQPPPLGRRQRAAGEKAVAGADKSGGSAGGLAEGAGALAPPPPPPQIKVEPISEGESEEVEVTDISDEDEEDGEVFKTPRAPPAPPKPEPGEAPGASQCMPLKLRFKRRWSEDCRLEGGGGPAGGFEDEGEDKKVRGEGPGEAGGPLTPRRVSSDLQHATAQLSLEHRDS
To be noted: protein: recombinant; tags: N-terminal GST; dsDNA, one strand shown. Put shortly: as §1

The target in another test is T7, ETV3L (Homo sapiens, UniProt Q6ZN32 1-361).
T7 sequence: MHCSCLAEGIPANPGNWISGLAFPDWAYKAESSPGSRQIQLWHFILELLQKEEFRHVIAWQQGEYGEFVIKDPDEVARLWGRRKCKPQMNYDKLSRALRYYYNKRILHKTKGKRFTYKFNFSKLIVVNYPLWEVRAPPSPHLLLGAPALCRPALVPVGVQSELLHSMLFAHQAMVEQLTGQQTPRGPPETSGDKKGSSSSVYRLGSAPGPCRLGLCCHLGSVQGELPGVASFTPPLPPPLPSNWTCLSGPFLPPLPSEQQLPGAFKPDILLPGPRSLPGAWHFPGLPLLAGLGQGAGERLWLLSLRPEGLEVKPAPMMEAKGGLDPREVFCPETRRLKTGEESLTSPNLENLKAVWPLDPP
As to conditions: protein: recombinant; tags: N-terminal GST; dsDNA, one strand shown. The gist of the method:
as §1

The target in a further test is T8, ETS2 (Homo sapiens, UniProt P15036 1-469).
T8 sequence: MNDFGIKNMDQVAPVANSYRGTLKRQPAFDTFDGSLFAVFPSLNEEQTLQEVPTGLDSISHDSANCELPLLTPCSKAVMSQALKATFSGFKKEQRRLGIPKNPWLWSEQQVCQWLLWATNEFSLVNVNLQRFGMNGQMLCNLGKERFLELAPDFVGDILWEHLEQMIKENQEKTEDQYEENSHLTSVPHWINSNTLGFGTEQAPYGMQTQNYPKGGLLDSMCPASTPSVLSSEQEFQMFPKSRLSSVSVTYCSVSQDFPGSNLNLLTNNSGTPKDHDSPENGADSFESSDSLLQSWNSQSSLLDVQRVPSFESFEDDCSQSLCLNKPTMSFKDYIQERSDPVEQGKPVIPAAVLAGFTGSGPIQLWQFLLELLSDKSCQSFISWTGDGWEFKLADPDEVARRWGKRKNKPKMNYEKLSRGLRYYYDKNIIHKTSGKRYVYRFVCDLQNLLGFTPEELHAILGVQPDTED
As to conditions: protein: recombinant; tags: N-terminal GST; dsDNA, one strand shown. Put shortly: as §1

A further test concerns the target T9, SPDEF (Homo sapiens, UniProt O95238 1-335).
T9 sequence: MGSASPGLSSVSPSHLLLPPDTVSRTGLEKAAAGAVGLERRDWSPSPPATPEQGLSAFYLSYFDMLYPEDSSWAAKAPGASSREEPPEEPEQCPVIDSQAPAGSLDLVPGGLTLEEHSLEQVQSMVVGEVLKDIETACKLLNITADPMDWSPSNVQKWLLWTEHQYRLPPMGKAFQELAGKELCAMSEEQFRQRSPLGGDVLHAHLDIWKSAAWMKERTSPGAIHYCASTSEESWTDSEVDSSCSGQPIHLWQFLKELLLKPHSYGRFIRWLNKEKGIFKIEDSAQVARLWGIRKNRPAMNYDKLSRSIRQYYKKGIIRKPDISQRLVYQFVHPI
To be noted: protein: recombinant; tags: N-terminal GST; dsDNA, one strand shown. Put shortly:
as §1

The next test concerns the target T10, ETV7 (Homo sapiens, UniProt Q9Y603 1-341).
T10 sequence: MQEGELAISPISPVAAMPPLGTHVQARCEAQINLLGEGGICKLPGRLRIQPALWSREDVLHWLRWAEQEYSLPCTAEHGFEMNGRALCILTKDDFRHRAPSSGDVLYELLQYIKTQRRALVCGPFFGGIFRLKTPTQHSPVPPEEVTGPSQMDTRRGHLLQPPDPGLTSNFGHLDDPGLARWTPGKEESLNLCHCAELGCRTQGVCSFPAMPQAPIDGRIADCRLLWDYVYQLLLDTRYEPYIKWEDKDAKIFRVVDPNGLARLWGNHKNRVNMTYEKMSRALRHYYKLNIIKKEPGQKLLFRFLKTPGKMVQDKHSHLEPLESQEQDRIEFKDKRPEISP
As to conditions: protein: recombinant; tags: N-terminal GST; dsDNA, one strand shown. The gist of the method:
as §1

The target of a further test is T11, ELF5 (Homo sapiens, UniProt Q9UKW6-2 1-255).
T11 sequence: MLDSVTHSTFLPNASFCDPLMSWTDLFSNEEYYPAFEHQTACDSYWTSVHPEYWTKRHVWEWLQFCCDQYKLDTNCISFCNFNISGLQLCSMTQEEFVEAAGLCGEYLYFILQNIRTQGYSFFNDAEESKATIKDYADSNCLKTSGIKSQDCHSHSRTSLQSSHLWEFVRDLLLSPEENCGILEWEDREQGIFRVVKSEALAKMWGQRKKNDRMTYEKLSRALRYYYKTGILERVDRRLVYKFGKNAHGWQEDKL
As to conditions: protein: recombinant; tags: N-terminal GST; dsDNA, one strand shown. The gist of the method:
as §1

The target of a further test is T12, ETV3 (Homo sapiens, UniProt P41162-2 1-143).
T12 sequence: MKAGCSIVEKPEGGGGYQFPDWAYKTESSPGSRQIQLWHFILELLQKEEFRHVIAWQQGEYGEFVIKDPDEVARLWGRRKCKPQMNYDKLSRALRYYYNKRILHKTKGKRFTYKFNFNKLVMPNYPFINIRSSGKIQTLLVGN
To be noted: protein: recombinant; tags: N-terminal GST; dsDNA, one strand shown. Put shortly:
as §1

In a further test the target is ETV6 (Homo sapiens, UniProt P41212 1-452). As to conditions: protein: recombinant; tags: N-terminal GST; dsDNA, one strand shown. The gist of the method: as §1
Sequence of ETV6 (P41212 whole entry): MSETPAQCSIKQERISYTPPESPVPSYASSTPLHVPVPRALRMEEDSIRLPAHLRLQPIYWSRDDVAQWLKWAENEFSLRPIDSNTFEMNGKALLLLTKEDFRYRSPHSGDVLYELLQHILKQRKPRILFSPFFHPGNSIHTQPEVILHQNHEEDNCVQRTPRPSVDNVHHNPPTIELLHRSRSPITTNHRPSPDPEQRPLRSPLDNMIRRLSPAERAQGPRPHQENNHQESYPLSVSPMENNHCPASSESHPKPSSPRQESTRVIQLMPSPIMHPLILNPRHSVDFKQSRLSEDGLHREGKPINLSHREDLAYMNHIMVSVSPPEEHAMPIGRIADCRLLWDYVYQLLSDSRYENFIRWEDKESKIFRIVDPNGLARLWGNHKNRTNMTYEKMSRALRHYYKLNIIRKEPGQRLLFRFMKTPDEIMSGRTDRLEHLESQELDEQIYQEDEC

Sequence of ETV5 (P41161 whole entry): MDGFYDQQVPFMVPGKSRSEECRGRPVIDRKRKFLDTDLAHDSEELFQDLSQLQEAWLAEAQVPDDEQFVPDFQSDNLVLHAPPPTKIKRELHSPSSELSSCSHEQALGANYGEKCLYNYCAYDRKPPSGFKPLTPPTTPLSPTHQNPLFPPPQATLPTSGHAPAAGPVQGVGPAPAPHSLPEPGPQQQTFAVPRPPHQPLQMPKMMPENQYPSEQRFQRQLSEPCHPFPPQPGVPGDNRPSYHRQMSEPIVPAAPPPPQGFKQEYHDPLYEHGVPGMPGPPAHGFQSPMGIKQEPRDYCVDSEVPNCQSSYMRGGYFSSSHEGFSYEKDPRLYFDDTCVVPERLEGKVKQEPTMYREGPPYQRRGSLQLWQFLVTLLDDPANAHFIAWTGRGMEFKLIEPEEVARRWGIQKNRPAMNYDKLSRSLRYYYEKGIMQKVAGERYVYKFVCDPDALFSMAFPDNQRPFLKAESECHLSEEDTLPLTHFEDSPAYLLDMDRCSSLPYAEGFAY
Sequence of HSF1 (Q00613 whole entry): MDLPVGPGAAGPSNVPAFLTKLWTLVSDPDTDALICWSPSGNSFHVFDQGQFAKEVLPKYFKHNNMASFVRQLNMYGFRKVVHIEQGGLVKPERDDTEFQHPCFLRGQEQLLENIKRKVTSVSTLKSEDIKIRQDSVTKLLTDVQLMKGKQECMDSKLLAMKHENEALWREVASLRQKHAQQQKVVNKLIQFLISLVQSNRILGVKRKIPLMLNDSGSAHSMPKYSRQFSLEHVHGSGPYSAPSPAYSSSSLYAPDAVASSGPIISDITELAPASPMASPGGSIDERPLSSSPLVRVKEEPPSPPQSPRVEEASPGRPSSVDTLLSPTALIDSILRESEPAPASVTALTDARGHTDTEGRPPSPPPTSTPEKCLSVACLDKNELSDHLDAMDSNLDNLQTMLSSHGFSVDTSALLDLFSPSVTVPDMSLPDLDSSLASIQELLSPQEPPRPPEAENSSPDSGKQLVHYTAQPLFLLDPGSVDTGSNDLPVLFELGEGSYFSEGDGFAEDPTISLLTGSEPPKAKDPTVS
Sequence of ELF4 (Q99607 whole entry): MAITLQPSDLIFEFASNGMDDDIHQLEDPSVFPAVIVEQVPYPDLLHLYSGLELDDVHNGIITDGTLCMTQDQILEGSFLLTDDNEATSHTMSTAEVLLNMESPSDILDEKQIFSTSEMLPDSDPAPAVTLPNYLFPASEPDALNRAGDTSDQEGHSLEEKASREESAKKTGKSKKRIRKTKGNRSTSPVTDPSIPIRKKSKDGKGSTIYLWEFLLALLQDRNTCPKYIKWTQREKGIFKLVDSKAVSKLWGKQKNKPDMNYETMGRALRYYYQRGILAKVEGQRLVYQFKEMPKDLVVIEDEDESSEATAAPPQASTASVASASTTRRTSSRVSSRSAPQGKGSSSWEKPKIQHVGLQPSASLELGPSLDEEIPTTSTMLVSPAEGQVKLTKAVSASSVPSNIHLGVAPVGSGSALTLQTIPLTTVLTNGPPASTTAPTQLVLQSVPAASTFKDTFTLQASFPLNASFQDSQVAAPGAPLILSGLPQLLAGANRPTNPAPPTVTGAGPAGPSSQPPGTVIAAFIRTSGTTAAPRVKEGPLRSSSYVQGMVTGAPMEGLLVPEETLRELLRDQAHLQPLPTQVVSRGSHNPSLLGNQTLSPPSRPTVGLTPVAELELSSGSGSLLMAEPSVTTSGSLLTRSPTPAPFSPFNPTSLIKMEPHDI
Sequence of ETV1 (P50549 whole entry): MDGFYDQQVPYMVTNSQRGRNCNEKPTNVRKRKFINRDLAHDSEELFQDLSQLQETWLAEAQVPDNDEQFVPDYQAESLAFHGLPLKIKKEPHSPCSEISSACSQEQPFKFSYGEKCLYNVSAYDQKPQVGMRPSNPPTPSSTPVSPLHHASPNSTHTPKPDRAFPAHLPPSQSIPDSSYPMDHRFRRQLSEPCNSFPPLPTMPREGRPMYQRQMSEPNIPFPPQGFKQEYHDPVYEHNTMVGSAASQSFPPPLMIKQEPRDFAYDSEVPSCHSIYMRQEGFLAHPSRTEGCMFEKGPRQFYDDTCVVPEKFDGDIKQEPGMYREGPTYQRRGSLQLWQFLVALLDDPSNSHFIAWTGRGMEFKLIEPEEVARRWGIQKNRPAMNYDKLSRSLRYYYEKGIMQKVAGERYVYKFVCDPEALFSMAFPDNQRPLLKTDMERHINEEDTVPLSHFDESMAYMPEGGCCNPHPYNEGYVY
Sequence of CRX (O43186 whole entry): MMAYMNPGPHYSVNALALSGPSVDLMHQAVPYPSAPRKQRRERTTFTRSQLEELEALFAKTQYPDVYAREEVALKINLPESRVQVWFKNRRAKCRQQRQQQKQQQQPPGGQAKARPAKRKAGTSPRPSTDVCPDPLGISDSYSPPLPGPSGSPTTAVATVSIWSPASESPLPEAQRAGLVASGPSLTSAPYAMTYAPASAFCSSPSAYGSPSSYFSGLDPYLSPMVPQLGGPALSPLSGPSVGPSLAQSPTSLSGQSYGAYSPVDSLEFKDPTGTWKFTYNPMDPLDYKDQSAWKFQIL

Regarding TCGCTT, the binding signal is 1.2 fold enrichment (6-mer frequency, TF over GST control) with FEV; 1.38 fold enrichment (6-mer frequency, TF over GST control) in the test with ETV5; 1.11 fold enrichment (6-mer frequency, TF over GST control) with HSF1; 1.08 fold enrichment (6-mer frequency, TF over GST control) with SPIC; 1.24 fold enrichment (6-mer frequency, TF over GST control) with ELF4; 1.21 fold enrichment (6-mer frequency, TF over GST control) with ELK4. For the same sequence, the binding signal with ETV2 is 1.05 fold enrichment (6-mer frequency, TF over GST control); with ELF3, 1.18 fold enrichment (6-mer frequency, TF over GST control); with CRX it was 1.15 fold enrichment (6-mer frequency, TF over GST control); with ETV1, 1.24 fold enrichment (6-mer frequency, TF over GST control); with ERF it was 1.21 fold enrichment (6-mer frequency, TF over GST control); with ETV3L it was 1.24 fold enrichment (6-mer frequency, TF over GST control). The binding signal is 1.34 fold enrichment (6-mer frequency, TF over GST control) in the test with ETS2; 1.18 fold enrichment (6-mer frequency, TF over GST control) with SPDEF; 1.29 fold enrichment (6-mer frequency, TF over GST control) with ETV7; 1.21 fold enrichment (6-mer frequency, TF over GST control) in the test with ELF5; 1.24 fold enrichment (6-mer frequency, TF over GST control) with ETV3; 1.22 fold enrichment (6-mer frequency, TF over GST control) in the test with ETV6.
